# Values joined by “and” are separate entries in the source; they are usually repeats but may differ in a detail not shown here. Equal values may be shown once. A number with no mark means an inactive call. Results filed as inconclusive are left out. Entries that show only a call come without a potency. Active and inactive are the calls of the source. Unless noted, calls come from the whole dose curve; as a rule, active = well fitted curve in the direction sought with a large enough effect; inconclusive = small, poorly fitted or top-dose-only effect, or another doubt; inactive = no such curve, though single readings can be large; an effect the other way counts as inactive or inconclusive.
# What was measured:
# [1] = qHTS for Inhibitors of Cell Surface uPA Generation: Validation Assay (AID 493164);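 note: RAW 264.7 macrophage cells exposed to compound for 18 h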
# Outline: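 Compounds are titrated over seven points (2.45 nM–38.3 uM final) onto pre-plated RAW 264.7 cells and incubated for 18 h. Retained intracellular ATP, measured with ATP-Lite, indicates blocked lethal factor entry.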
# [2] = biological target: Galactokinase (Homo sapiens) (UniProt P51570); assay: qHTS Validation Assay for Inhibitors of Human Galactokinase (GALK) (AID 493189)
# Outline: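 GALK (5 nM) with 35 uM ATP and 100 uM galactose in HEPES pH 8.0 with MgCl2, NaCl, DTT and BSA. Reaction ran 1 h at room temperature. Residual ATP read by Kinase-Glo Plus luminescence.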
# [3] = Validation screen for small molecules that induce DNA re-replication in SW480 colon adenocarcinoma cells (AID 504364); note: potency is the fitted concentration of half-maximal effect
# Outline: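 Read-out: total Hoechst intensity of nuclei by fluorescence scanning imager; hits raise the fraction of nuclei with elevated DNA content. Cells received compound for 48 hr at 37 C before a 40 min stain.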
# [4] = biological target: Peptidyl-prolyl cis-trans isomerase NIMA-interacting 1 (Homo sapiens) (UniProt Q13526); assay: qHTS Validation Assay to Find Inhibitors of Pin1 (AID 504536; active = well fitted inhibition curve with a large enough effect in the polarisation, with a control signal flat, not every such curve was filed as active; the % refers to the polarisation)
# Outline: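 Fluorescence polarization competition: compounds (titration) displace HiFluor-488-labeled Pin1-1b peptide from Pin1 (0.3 uM final) in pH 7.5 HEPES buffer with DTT, 10 min at room temperature; %Activity normalized to no-enzyme wells, curves fitted.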
# [5] = biological target: phosphoglycerate mutase (Leishmania major) (UniProt Q4Q090); assay: qHTS Validation Assay to Find Inhibitors of Phosphoglycerate Mutase (AID 504548); settings: Potency: inhibition qHTS; note: potency is the fitted concentration of half-maximal effect
# Outline: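 Luminescent end-point read-out via Kinase-GloPlus after a 10-minute development. Reaction: 1.25nM Leishmania major PGAM with substrate and compound, 45 minutes at room temperature in TEA buffer (pH 7.6) with MgCl2 and Tween-20.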
# [6] = biological target: Ubiquitin carboxyl-terminal hydrolase 1 (Homo sapiens) (UniProt O94782); assay: Inhibitors of USP1/UAF1: Pilot qHTS (AID 504865); note: nearly all actives have a fitted effect of over 35% in size; note: potency is the fitted concentration of half-maximal effect
# Outline: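 USP1/UAF1 complex at 1 nM preincubated 15 min at room temperature with compound, then Ub-Rho substrate added at 150 nM final. Fluorescence (480/540 nm) read kinetically in 50 mM HEPES pH 7.8, 0.5 mM EDTA, 1 mM TCEP, 0.1 mg/ml BSA, 0.01% Tween-20.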
# [7] = qHTS for Inhibitors of ATXN expression: Validation of Cytotoxic Assay (AID 588349)
# Outline: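 Cytotoxicity counter-screen: HEK293 cells exposed to compound titrations, 72 hr, 37 degrees C. Read-out is intracellular ATP (CellTiter Glo luminescence) as a viability measure.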
# [8] = qHTS for Inhibitors of ATXN expression: Validation (AID 588378); note: series mostly up to about 57 µM; nearly all actives have a fitted effect of over 75% in size
# Outline: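 HEK293 cells carrying ATXN2-firefly luciferase reporter, treated with compound 24 h at 37 °C. Viability read first by CellTiter-Fluor (405/525 nm), then reporter expression by Bright-Glo luminescence; controls were a known ATXN2 expression inhibitor and a luciferase inhibitor.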
# [9] = biological target: Estrogen receptor (Homo sapiens) (UniProt P03372); assay: qHTS assay for small molecule antagonists of estrogen receptor alpha signaling (AID 588513; active = well fitted curve in the direction sought with a large enough effect in the signal ratio, with a control signal flat, not every such curve was filed as active; the % refers to the signal ratio)
# Outline: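 ER-alpha-UAS-bla GripTite HEK 293 cells in 2% charcoal/dextran-treated FBS medium; compounds titrated (1:2, duplicate), then stimulated with 0.5 nM 17-beta-estradiol for 18 h at 37C. CCF4 beta-lactamase fluorescence; Hill-fit IC50 and efficacy.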
# [10] = biological target: Estrogen receptor (Homo sapiens) (UniProt P03372); assay: qHTS assay for small molecule agonists of estrogen receptor alpha signaling (AID 588514; calls by dose curve; note: nearly all actives have a fitted effect of over 70% in size)
# Outline: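 Read-out: CCF4 fluorescence from a beta-lactamase reporter in ER-alpha-UAS-bla HEK 293 cells after 18 hrs of compound exposure at 37 C. Normalized to 20 nM 17-beta-estradiol (100%) and DMSO (0%).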
# [11] = biological target: Androgen receptor (Homo sapiens) (UniProt P10275); assay: qHTS assay for small molecule agonists of androgen receptor signaling (AID 588515; active = well fitted curve in the direction sought with a large enough effect in the signal ratio, with a control signal flat; the % refers to the signal ratio); settings: AR-UAS-bla HEK293, beta-lactamase ratio, agonist 16 h; active compounds read high
# Outline: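 Stimulation of an AR-responsive β-lactamase reporter in GripTite HEK293 cells was measured after 16 h compound exposure at 37 °C, via CCF4 fluorescence after 2 h RT. EC50 from Hill fits, normalized to R1881 at 30 nM.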
# [12] = biological target: Androgen receptor (Homo sapiens) (UniProt P10275); assay: qHTS assay for small molecule antagonists of androgen receptor signaling (AID 588516; active = well fitted curve in the direction sought with a large enough effect in the signal ratio, with a control signal flat, not every such curve was filed as active; the % refers to the signal ratio)
# Outline: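 AR-UAS-bla GripTite HEK 293 cells (2000/well) treated with compound titrations plus 10 nM R1881 for 16 h at 37C. Beta-lactamase read by CCF4 FRET (460/530 nm); IC50 from Hill fits, normalized to R1881 and DMSO control wells.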
# [13] = biological target: Glucocorticoid receptor (Homo sapiens) (UniProt P04150); assay: qHTS assay for small molecule agonists of glucocorticoid receptor signaling (AID 588532; active = well fitted curve in the direction sought with a large enough effect in the signal ratio, with a control signal flat; the % refers to the signal ratio); settings: HeLa MMTV-bla, beta-lactamase ratio, agonist, 18 h; active compounds read high; percent of dexamethasone control, DMSO zero
# Outline: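 MMTV-bla HeLa beta-lactamase reporter cells in 1% charcoal/dextran FBS medium, compounds up to 92 uM for 18 h at 37 C, CCF4 readout; normalized to 0.1 uM dexamethasone (100%), EC50 and efficacy from Hill fits.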
# [14] = biological target: Glucocorticoid receptor (Homo sapiens) (UniProt P04150); assay: qHTS assay for small molecule antagonists of glucocorticoid receptor signaling (AID 588533; active = well fitted inhibition curve with a large enough effect in the signal ratio, with a control signal flat, not every such curve was filed as active; the % refers to the signal ratio;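 note: cells stimulated with 2 nM dexamethasone as agonist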)
# Outline: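 Antagonist-mode qHTS: compound titrations added to GRE-bla HeLa cells, then dexamethasone 2 nM final; 18 h, 37 C. CCF4 FRET fluorescence normalized to dexamethasone and DMSO; IC50 from Hill fit.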
# [15] = biological target: Peroxisome proliferator-activated receptor gamma (Homo sapiens) (UniProt P37231); assay: qHTS assay for small molecule agonists of peroxisome proliferator-activated receptor gamma signaling (AID 588536; active = well fitted curve in the direction sought with a large enough effect in the signal ratio, with a control signal flat, not every such curve was filed as active; the % refers to the signal ratio)
# Outline: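 Beta-lactamase reporter read-out: CCF4 fluorescence (ex 405, em 460/530 nm) after 2 h at RT. HEK293 GeneBLAzer cells were treated for 16 h at 37 C. Hill fits gave EC50 and efficacy versus 2 uM rosiglitazone (100%) and DMSO (0%).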
# [16] = biological target: Peroxisome proliferator-activated receptor gamma (Homo sapiens) (UniProt P37231); assay: qHTS assay for small molecule antagonists of peroxisome proliferator-activated receptor gamma signaling (AID 588537; active = well fitted inhibition curve with a large enough effect in the signal ratio, with a control signal flat, not every such curve was filed as active; the % refers to the signal ratio;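 note: reporter cells co-stimulated with 50 nM rosiglitazone agonist during compound treatment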)
# Outline: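 Read-out: CCF4 fluorescence (ex 405, em 460/530 nm) after 2 h at RT. Cells were HEK293 carrying a UAS-bla reporter and treated 16 h at 37 C with compound plus rosiglitazone (50 nM final). Normalized to rosiglitazone and DMSO.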
# [17] = biological target: DNA dC->dU-editing enzyme APOBEC-3G (Homo sapiens) (UniProt Q9HC16); assay: qHTS for inhibitors of Vif-A3G interactions: Validation (AID 588379)
# Outline: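 Yellow fluorescence (Ex 488, Em 500-530) of Vif-coexpressing HeLa A3G-eYFP cells, scanned by Acumen cytometer, reports blocked A3G degradation. Cells plated at 700/well overnight at 37 deg C before compound addition, then a further overnight compound incubation at 37 deg C.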
# [18] = biological target: Bile acid receptor (Homo sapiens) (UniProt Q96RI1); assay: qHTS assay for small molecule antagonists of farnesoid X receptor signaling (AID 588526; calls by dose curve)
# Outline: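 Antagonist mode: titrated compounds tested against chenodeoxycholic acid stimulation (normalized to 50 uM CDCA and DMSO) in GeneBLAzer HEK293T cells for 16 h. Beta-lactamase read by CCF4 fluorescence; IC50 from Hill fits.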
# Galactokinase (Homo sapiens), sequence (P51570 whole entry, looked up): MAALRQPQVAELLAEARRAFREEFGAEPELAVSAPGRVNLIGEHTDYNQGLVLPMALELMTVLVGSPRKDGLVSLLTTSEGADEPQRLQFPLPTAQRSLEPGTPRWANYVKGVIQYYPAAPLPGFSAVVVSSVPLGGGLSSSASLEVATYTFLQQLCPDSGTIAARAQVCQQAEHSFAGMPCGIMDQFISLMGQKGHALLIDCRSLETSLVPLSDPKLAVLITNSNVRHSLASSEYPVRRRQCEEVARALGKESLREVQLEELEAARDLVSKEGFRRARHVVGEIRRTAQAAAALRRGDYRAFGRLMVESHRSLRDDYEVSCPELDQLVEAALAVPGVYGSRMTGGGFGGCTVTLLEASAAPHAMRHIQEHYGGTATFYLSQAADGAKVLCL
# DNA dC->dU-editing enzyme APOBEC-3G (Homo sapiens), sequence (Q9HC16 whole entry, looked up): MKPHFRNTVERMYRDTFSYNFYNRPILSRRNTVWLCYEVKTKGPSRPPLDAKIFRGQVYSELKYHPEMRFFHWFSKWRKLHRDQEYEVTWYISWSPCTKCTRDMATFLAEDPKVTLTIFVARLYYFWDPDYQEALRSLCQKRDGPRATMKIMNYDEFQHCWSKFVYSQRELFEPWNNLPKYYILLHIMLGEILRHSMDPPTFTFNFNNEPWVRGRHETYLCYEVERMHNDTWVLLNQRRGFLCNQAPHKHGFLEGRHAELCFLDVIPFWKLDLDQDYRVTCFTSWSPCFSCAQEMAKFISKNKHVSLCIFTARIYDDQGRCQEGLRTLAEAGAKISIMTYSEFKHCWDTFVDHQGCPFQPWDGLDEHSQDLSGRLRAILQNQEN
# Ubiquitin carboxyl-terminal hydrolase 1 (Homo sapiens), sequence (O94782 whole entry, looked up): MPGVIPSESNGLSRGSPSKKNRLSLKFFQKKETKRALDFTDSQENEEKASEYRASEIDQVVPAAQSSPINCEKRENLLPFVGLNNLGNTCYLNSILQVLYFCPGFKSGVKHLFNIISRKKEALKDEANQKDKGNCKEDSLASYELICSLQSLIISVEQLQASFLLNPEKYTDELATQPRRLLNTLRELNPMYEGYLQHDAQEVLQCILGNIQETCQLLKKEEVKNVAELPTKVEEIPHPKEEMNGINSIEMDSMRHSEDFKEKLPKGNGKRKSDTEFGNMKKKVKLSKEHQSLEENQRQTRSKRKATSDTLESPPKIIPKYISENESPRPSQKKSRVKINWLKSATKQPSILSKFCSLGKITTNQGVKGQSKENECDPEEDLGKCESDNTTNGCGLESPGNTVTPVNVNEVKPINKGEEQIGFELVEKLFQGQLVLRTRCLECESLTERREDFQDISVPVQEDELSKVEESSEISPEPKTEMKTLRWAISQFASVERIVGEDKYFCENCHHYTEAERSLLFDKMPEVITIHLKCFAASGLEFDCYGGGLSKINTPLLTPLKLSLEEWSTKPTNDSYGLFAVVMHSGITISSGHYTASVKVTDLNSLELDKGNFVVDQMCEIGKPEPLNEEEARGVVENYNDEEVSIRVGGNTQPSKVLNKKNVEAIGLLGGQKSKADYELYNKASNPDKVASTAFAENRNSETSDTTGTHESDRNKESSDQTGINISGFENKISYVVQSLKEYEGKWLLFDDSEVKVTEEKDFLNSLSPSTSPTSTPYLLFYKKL
# Peroxisome proliferator-activated receptor gamma (Homo sapiens), sequence (P37231 whole entry, looked up): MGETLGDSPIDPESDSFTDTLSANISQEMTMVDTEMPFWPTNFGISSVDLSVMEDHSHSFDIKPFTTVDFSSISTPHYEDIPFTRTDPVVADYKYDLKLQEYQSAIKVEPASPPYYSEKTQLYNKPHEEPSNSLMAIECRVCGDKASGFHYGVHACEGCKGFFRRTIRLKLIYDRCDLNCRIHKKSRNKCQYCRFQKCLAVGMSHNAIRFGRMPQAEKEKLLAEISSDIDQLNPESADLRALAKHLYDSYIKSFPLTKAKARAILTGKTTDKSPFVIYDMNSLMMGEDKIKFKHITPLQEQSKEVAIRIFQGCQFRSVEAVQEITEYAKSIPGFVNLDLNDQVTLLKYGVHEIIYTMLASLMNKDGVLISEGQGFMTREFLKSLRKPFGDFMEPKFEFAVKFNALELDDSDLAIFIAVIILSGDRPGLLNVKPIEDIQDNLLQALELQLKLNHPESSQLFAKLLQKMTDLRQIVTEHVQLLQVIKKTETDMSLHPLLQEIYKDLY
# phosphoglycerate mutase (Leishmania major), sequence (Q4Q090 1-553): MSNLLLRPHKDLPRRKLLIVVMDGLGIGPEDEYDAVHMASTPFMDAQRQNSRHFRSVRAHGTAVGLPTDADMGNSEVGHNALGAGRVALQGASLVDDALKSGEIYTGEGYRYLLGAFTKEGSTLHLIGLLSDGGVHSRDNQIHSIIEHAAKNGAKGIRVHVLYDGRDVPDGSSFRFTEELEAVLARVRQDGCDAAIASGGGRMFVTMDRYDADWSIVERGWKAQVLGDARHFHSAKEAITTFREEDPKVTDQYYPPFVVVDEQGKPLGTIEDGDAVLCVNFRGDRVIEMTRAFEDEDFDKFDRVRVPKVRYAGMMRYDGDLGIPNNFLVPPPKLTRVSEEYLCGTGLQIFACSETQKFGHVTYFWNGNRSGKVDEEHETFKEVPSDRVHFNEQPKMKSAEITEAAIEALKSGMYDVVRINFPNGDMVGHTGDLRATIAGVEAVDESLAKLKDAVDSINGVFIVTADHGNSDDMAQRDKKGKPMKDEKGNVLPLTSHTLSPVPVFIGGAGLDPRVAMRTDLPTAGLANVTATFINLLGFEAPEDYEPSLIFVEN
# Estrogen receptor (Homo sapiens), sequence (P03372 whole entry, looked up): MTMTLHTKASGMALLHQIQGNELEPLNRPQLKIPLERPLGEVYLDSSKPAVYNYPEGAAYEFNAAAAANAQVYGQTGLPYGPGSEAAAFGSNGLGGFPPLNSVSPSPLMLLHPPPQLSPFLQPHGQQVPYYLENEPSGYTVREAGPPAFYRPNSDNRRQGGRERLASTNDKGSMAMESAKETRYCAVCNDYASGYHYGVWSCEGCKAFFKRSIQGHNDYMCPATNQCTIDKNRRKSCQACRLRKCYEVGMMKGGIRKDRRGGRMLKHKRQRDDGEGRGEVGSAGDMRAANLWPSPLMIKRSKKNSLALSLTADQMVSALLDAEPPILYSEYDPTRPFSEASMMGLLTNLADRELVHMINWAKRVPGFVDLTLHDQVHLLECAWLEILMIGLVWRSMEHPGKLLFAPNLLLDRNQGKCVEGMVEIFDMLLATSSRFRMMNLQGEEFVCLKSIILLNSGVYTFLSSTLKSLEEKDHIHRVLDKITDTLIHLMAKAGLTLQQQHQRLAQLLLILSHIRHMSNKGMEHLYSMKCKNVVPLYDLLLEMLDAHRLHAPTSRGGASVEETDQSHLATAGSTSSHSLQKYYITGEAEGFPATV
# Peptidyl-prolyl cis-trans isomerase NIMA-interacting 1 (Homo sapiens), sequence (Q13526 whole entry, looked up): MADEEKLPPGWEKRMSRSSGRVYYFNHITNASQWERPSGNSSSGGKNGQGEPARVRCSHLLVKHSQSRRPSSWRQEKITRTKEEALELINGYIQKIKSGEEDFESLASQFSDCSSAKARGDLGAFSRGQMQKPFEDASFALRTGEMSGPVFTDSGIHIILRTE
# Androgen receptor (Homo sapiens), sequence (P10275 whole entry, looked up): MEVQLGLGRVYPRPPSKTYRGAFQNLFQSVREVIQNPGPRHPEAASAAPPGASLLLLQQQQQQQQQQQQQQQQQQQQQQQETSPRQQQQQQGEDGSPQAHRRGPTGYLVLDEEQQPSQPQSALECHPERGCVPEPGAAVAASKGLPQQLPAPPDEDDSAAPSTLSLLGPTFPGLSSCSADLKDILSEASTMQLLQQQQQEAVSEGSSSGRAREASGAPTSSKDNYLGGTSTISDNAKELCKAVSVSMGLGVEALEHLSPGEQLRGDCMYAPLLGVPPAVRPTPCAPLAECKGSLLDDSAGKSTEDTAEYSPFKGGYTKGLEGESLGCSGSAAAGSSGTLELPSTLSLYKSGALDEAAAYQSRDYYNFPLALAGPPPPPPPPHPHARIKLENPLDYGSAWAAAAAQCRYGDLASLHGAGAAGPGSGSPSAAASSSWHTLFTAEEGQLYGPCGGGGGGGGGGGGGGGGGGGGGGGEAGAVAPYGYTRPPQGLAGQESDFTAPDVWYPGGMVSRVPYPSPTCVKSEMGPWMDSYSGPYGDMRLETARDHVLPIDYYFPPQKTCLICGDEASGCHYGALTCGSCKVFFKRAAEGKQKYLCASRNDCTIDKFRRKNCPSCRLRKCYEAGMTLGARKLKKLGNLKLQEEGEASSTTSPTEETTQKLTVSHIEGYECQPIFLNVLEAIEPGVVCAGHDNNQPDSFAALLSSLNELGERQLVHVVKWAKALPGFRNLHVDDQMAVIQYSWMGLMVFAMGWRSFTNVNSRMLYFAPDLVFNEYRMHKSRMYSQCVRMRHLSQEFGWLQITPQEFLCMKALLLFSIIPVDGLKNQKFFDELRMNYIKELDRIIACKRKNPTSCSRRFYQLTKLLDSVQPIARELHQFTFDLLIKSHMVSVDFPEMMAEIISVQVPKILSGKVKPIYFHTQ
# Bile acid receptor (Homo sapiens), sequence (Q96RI1 whole entry, looked up): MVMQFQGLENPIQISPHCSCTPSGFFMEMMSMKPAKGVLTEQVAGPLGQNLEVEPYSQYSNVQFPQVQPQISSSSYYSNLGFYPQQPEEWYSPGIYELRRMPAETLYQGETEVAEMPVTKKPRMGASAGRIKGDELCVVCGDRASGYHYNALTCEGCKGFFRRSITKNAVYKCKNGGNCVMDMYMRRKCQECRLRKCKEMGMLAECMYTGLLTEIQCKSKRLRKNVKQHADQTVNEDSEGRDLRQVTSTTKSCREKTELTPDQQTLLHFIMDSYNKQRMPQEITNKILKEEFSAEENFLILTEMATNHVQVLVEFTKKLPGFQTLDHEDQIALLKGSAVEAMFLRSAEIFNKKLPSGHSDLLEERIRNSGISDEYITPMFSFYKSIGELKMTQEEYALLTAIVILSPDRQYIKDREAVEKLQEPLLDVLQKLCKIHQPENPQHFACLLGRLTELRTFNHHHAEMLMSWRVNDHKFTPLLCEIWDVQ
structure (smiles),measurement,setting,value
O=C(c1ccccc1)c1ccc2n1CCC2C(=O)O (configuration not stated),outcome,[1],inactive
same,outcome,[2],inactive
same,Potency,[3],inactive
same,outcome,[4],inactive
same,Potency,[5],inactive
same,Potency,[6],inactive
same,outcome,[7],inactive
same,Potency,[8],inactive
COc1cc2nc(N3CCN(C(=O)C4CCCO4)CC3)nc(N)c2cc1OC (configuration not stated),outcome,[1],inactive
same,outcome,[2],inactive
same,Potency,[3],inactive
same,outcome,[4],inactive
same,Potency,[5],inactive
same,Potency,[6],inactive
same,outcome,[7],inactive
same,Potency,[8],inactive
CCN(CC)C(=S)SSC(=S)N(CC)CC,outcome,[1],inactive
same,outcome,[2],inactive
same,Potency,[3],206 nM (active)
same,outcome,[4],inactive
same,Potency,[5],inactive
same,Potency,[6],inactive
same,outcome,[9],inactive
same,outcome,[10],inactive
same,activation,[11],6.34%
same,outcome,[12],inactive
same,activation,[13],3.99%
same,outcome,[14],inactive
same,outcome,[15],inactive
same,Potency,[16],inactive
O=Nc1c(-c2c(O)[nH]c3cc(Br)ccc23)[nH]c2ccccc12,outcome,[1],inactive
same,outcome,[2],inactive
same,Potency,[3],inactive
same,outcome,[4],inactive
same,Potency,[5],21300 nM (active)
same,Potency,[6],inactive
same,Potency,[8],inactive
CC(C)c1ccc2c(c1)c(SC(C)(C)C)c(CC(C)(C)C(=O)O)n2Cc1ccc(Cl)cc1,outcome,[1],inactive
same,outcome,[2],inactive
same,Potency,[3],inactive
same,outcome,[4],inactive
same,Potency,[5],inactive
same,Potency,[6],25.1 µM (active) and 50.1 µM (active)
same,outcome,[17],inactive
Oc1ccc2ccccc2c1SSc1c(O)ccc2ccccc12,outcome,[1],inactive
same,outcome,[4],inactive
same,Potency,[5],inactive
same,Potency,[6],inactive
same,outcome,[7],inactive
same,Potency,[8],inactive
NNc1nncc2ccccc12,outcome,[1],inactive
same,outcome,[2],inactive
same,Potency,[3],inactive
same,outcome,[4],inactive
same,Potency,[5],inactive
same,Potency,[6],inactive
same,outcome,[7],inactive
same,Potency,[8],inactive
O=C(CCc1ccc(O)cc1)c1c(O)cc(O)cc1O,outcome,[1],inactive
same,outcome,[2],inactive
same,Potency,[3],inactive
same,outcome,[4],inactive
same,Potency,[5],inactive
same,outcome,[7],inactive
same,Potency,[8],inactive
same,outcome,[17],inactive
C[C@@H](N)C1CCC(C(=O)Nc2ccncc2)CC1 (some centres not stated),outcome,[1],inactive
same,outcome,[2],inactive
same,Potency,[3],inactive
same,outcome,[4],inactive
same,Potency,[5],inactive
same,Potency,[6],inactive
same,outcome,[7],inactive
same,Potency,[8],inactive
Cc1cccc(C#Cc2ccccc2)n1,outcome,[1],inactive
same,outcome,[2],inactive
same,Potency,[3],inactive
same,outcome,[4],inactive
same,Potency,[6],inactive
same,outcome,[7],inactive
same,Potency,[8],inactive
same,outcome,[17],inactive
CC(=O)O[C@H]1C(=O)[C@@]2(C)C([C@H](OC(=O)c3ccccc3)[C@]3(O)C[C@H](OC(=O)[C@H](O)[C@@H](NC(=O)c4ccccc4)c4ccccc4)C(C)=C1C3(C)C)[C@]1(OC(C)=O)CO[C@@H]1C[C@@H]2O (some centres not stated),outcome,[1],inactive
same,outcome,[2],inactive
same,Potency,[3],9.2 nM (active)
same,Potency,[5],inactive
same,Potency,[6],inactive
CC1(C)NC(=O)N(c2ccc([N+](=O)[O-])c(C(F)(F)F)c2)C1=O,outcome,[1],inactive
same,outcome,[2],inactive
same,Potency,[3],inactive
same,outcome,[4],inactive
same,Potency,[5],inactive
same,Potency,[6],inactive
same,outcome,[7],inactive
same,Potency,[8],inactive
same,outcome,[17],inactive
same,outcome,[18],inactive
same,outcome,[15],inactive
same,Potency,[16],inactive
Nc1ccn([C@@H]2O[C@H](CO)[C@@H](O)C2O)c(=O)n1 (some centres not stated),outcome,[1],inactive
same,outcome,[4],inactive
same,Potency,[5],inactive
same,Potency,[6],inactive
same,outcome,[7],inactive
CN(C)CCCC1(c2ccc(F)cc2)OCc2cc(C#N)ccc21 (configuration not stated),outcome,[1],inactive
same,outcome,[2],inactive
same,Potency,[3],inactive
same,outcome,[4],inactive
same,Potency,[5],inactive
same,Potency,[6],inactive
same,outcome,[7],inactive
O=c1cc(N2CCOCC2)oc2c(-c3ccccc3)cccc12,outcome,[1],inactive
same,outcome,[2],inactive
same,Potency,[3],inactive
same,outcome,[4],inactive
same,Potency,[5],inactive
same,Potency,[6],inactive
same,outcome,[7],inactive
same,Potency,[8],inactive
same,outcome,[17],inactive
O=c1ccc2ccc(O)c(O)c2o1,outcome,[1],inactive
same,outcome,[2],inactive
same,Potency,[5],inactive
same,Potency,[6],inactive
same,outcome,[7],inactive
same,Potency,[8],inactive
Nc1nc(OCc2ccccc2)c2[nH]cnc2n1,outcome,[1],inactive
same,outcome,[2],inactive
same,Potency,[3],inactive
same,outcome,[4],inactive
same,Potency,[5],inactive
same,Potency,[6],inactive
same,Potency,[8],inactive
COc1ccccc1N1CCN(CCN(C(=O)C2CCCCC2)c2ccccn2)CC1,outcome,[1],inactive
same,outcome,[2],inactive
same,Potency,[3],inactive
same,outcome,[4],inactive
same,Potency,[5],inactive
same,Potency,[6],inactive
same,outcome,[7],inactive
same,Potency,[8],inactive
COc1cc2c(cc1OC)C1CC(=O)C(CC(C)C)CN1CC2 (configuration not stated),outcome,[1],inactive
same,outcome,[4],inactive
same,Potency,[5],inactive
same,Potency,[6],inactive
same,outcome,[7],inactive
same,Potency,[8],inactive
NC(=NCc1ccccc1)NC(=O)c1nc(Cl)c(N)nc1N,outcome,[1],inactive
same,outcome,[2],inactive
same,Potency,[3],inactive
same,outcome,[4],inactive
same,Potency,[5],inactive
same,Potency,[6],inactive
same,Potency,[8],inactive
O=C1c2c(O)cc(O)cc2OC(c2ccc(O)c(O)c2)C1O (configuration not stated),outcome,[1],inactive
same,outcome,[2],inactive
same,Potency,[3],inactive
same,Potency,[5],inactive
same,Potency,[6],inactive
same,outcome,[7],inactive
same,Potency,[8],inactive
same,outcome,[17],inactive
O=C1NC(=O)C(c2ccccc2[N+](=O)[O-])=C1Nc1ccc(O)c(Cl)c1,outcome,[1],inactive
same,outcome,[2],inactive
same,outcome,[4],inactive
same,Potency,[5],inactive
same,Potency,[6],inactive
same,outcome,[7],inactive
same,Potency,[8],inactive
same,outcome,[17],inactive
CNC[C@H](O)c1ccc(O)c(O)c1,outcome,[1],inactive
same,outcome,[2],inactive
same,Potency,[3],inactive
same,outcome,[4],inactive
same,Potency,[5],inactive
same,Potency,[6],inactive
same,outcome,[7],inactive
same,Potency,[8],inactive
same,outcome,[17],inactive
same,outcome,[10],inactive
same,outcome,[15],inactive
same,Potency,[16],inactive
